According to the supplement of paper PMC13380429:

Legend:
[1] = test system: Vero E6 infected with SARS-CoV-2; experiment: morphology score (similarity to uninfected cells); higher = more like uninfected cells; conditions: 24 h
[2] = test system: Vero E6 infected with SARS-CoV-2; experiment: SARS-CoV-2 infection rate relative to infected DMSO; higher = more infection, active = 60 or less; conditions: 24 h

SMILES | morphology score [1] | SARS-CoV-2 infection rate [2]
Cc1cc(O)cc(C)c1Cl [chloroxylenol] (10 µM) | 0.0293 | 99% (inactive)
CC(=O)Nc1cccc(-n2c(=O)n(C3CC3)c(=O)c3c(Nc4ccc(I)cc4F)n(C)c(=O)c(C)c32)c1 [trametinib] (0.833333 µM) | 0.263 | 89% (inactive)
CCOc1ccc(C[C@H]2NC(=O)CCSSC[C@@H](C(=O)N3CCC[C@H]3C(=O)N[C@@H](CCCN)C(=O)NCC(N)=O)NC(=O)[C@H](CC(N)=O)NC(=O)[C@H]([C@@H](C)O)NC(=O)[C@H]([C@@H](C)CC)NC2=O)cc1 [atosiban] (10 µM) | 0.175 | 91% (inactive)
O=C(/C=C/c1c(C(=O)O)[nH]c2cc(Cl)cc(Cl)c12)Nc1ccccc1 [gavestinel] (10 µM) | 0.121 | 108% (inactive)
CN(C(=O)c1c(O)c2ccccc2n(C)c1=O)c1ccccc1 [roquinimex] (10 µM) | 0.211 | 94.5% (inactive)
Cc1c(C2CCN(CCc3ccccc3)CC2)noc1-c1ccc(Cl)cc1 (10 µM) | 0.195 | 84% (inactive)
O=C([O-])C(O)[C@H](O)[C@@H](O)[C@H](O)[C@H](O)CO.O=C([O-])C(O)[C@H](O)[C@@H](O)[C@H](O)[C@H](O)CO.[Ca+2] (stereo partly drawn) [calcium-gluceptate] (10 µM) | -0.0282 | 114% (inactive)
C[C@H](NC[C@H](O)CP(=O)(O)CC1CCCCC1)c1ccc(Cl)c(Cl)c1 (10 µM) | -0.206 | 114% (inactive)
CN1CCN(CCc2ccc(Cl)c(Cl)c2)CC1 (10 µM) | 0.156 | 94% (inactive)
